Results filed as inconclusive are left out. Unmarked numbers belong to inactive results. The source made the active and inactive calls. Calls follow the shape of the dose curve; as a rule, active = well fitted cell-killing curve with a large enough effect; inconclusive = small, poorly fitted or top-dose-only effect, or effect the other way; inactive = flat fitted curve, though single readings scatter.
assay: Cell viability assay in S16 Pmp22-HiBiT cells - Confirmatory screen; conditions: S16 Schwann Pmp22-HiBiT viability, CellTiter-Glo, 24 h; series mostly up to 27.9 µM; activity change, negative = viability loss: at the top concentration
From the text: Assay Provider: Jim Inglese Ph.D. National Center for Advancing Translational Science, National Institutes of Health, Rockville, MD CMT is a heterogeneous group of neurological disorders that affect approximately 1 in 2,500 people. In particular, the most common form of CMT, CMT1A is genetically linked to the duplication of the PMP22 gene which leads to Schwann cell overexpression, thus manifesting itself as a typical case of dose-sensitive diseases. To identify small molecule compounds that can mediate the expression of PMP22 we developed a phenotypic assay screening strategy by utilizing genome editing techniques to construct Schwann cell lines containing novel reporter technology to monitor the transcriptional or translational regulation of PMP22. For high sensitivity we use a bioluminescent reporter system embedded in the 3' UTR of the PMP22 gene (S16(c9) Pmp22-F2sN) to identify compounds that inhibit gene expression. […] We can further discriminate the effect of all transcriptionally active molecules on PMP22 translation or stability with an assay that incorporates a short NLuc peptide (HiBiT) at the C-terminus of expressed PMP22 (S16(f8) PMP22-HiBiT) allowing alpha complementation and luminescence detection of membrane-associated PMP22 protein. These assays were screened against the NCATS Sytravon Library Collection. Miniaturization of these assays to 1536-well plate format for quantitative high throughput screening (qHTS) yielded rich data sets immediately from the qHTS assay (S16(c9) Pmp22-F2sN), when compared with data from a cell viability assay (Cell TiterGlo) to identify compounds that decreased the output signals through cellular toxicity to streamline the selection process of actives for subsequent characterization using the HiBiT assay (S16(f8) PMP22-HiBiT).
Cell viability assay in S16 Pmp22-HiBiT cells PROTOCOL TABLE (format as described by Inglese J, Shamu CE and Guy RK. 2007) SEQUENCE No. (e.g., 1, 2, 3, etc.); PARAMETER (e.g., Cells, Incubation, Reagent, etc.); VALUE and DESCRIPTION. 1. Cells. Add 500-1,000 cells in 4 uL in growth media (DMEM High Glucose, No Phenol Red media + 10% heat-inactivated FBS + 1% Pen/Strep supplemented media) per well into Greiner 1536-well white/solid bottom high base, TC-treated plates. 2. Compounds. Library compounds and controls added at 23nL per well, transferred by Pin Tool. 3. Incubation. Incubate plates at 37C, 5% CO2, 95% RH for 24 h. 4. Reagent. Add 3uL CellTiter-Glo per well of Greiner 1536-well plates. 5. Incubation. Incubate plates at room temperature for 15 min., protect from light. 6. Detector. Luminescence measured using CCD-based camera (Viewlux). NOTES (numbers refer to Sequence numbers above; values are from representative experiments) 6. Luminescence Read: Clear filter; Exposure = 1 sec, Gain = High, Speed = Slow, Binning = 2X REFERENCES: 1. Inglese J, Shamu CE and Guy RK, Reporting data from high throughput screening of small molecule libraries, Nature Chemical Biology, 2007, 3(8): 438-441. doi.org/10.1038/nchembio0807-438 2. Yasgar A, Shinn P, Jadhav A, Auld DS, Michael S, Zheng W, Austin CP, Inglese J and Simeonov A, Compound Management for Quantitative High-Throughput Screening. J. Assoc. Lab. Auto., 2008, 13: 79-89. doi: 10.1016/j.jala.2007.12.004

SMILES | activity change, negative = viability loss | Potency
CCOc1cc(CNc2ccc(O)cc2)cc(Br)c1OCc1ccccc1 | -2.33% | –
Cc1cc(C)c(NC(=O)Cn2c(=O)n(Cc3ccco3)c(=O)c3ccc(C(=O)NC4CCCC4)cc32)c(C)c1 | 0.029% | –
O=S(=O)(NCC(c1ccco1)S(=O)(=O)c1cccs1)c1ccc(Cl)cc1 (stereo not given) | -23.4% | –
COc1ccccc1Nc1c2c(nc3ccc(NC(=O)/C=C/c4cccc(OC)c4OC)cc13)CCCC2 | – | 5.13 µM (active)
COc1ccccc1CNC(=O)CSc1nnc(C)c2c(C)n(-c3ccccc3)nc12 | -13.1% | –
CCOc1ccc(C(=O)c2cnc3ccc(Cl)cc3c2S(=O)(=O)c2ccc(C)cc2)cc1 | 9.48% | –
COc1ccc(NC(=O)CCS(=O)(=O)c2nc(-c3cccs3)cc(C(F)(F)F)n2)cc1 | -4.25% | –
CCCN1CCN(CCCNC(=O)Cn2c(-c3cccs3)cc3ccccc32)CC1 | -7.46% | –
Cc1ccc(CN2C(=O)C(O)(c3c(C)[nH]c4ccccc34)c3ccccc32)cc1 (stereo not given) | 27.9% | –
CCS(=O)(=O)c1ncc(Cl)c(C(=O)Nc2c(C(=O)c3ccc(C)cc3)oc3ccccc23)n1 | 7.96% | –
Cc1cccc(-n2c(=O)c3c(c4cc(C)ccc4n3C)n(CC(=O)NCCC3=CCCCC3)c2=O)c1 | -5.38% | –
CCC(C)NC(=O)C1CCN(C(=O)c2cc3sccc3n2Cc2ccc(Cl)cc2)CC1 (stereo not given) | – | 11.5 µM (active)
COc1ccccc1NC(=O)Cn1c(=O)n(-c2cccc(Cl)c2)c(=O)c2sc3ccccc3c21 | – | 12.9 µM (active)
CCOC(=O)c1c(NC(=O)c2nc(S(C)(=O)=O)ncc2Cl)sc(C(C)=O)c1C | – | 4.57 µM (active)
O=C(Cn1c(-c2cccs2)cc2cc(F)ccc21)NCCCN1CCN(c2ccc(F)cc2)CC1 | -28% | –
COc1ccc(Br)c2c1-c1nc(NC(=O)c3cccc(C)c3)sc1C2 | -8.97% | –
CCCn1c(=N)c(C(=O)NC(C)c2ccccc2)cc2c(=O)n3ccccc3nc21 (stereo not given) | -1.4% | –
COC(=O)c1c(-c2ccc(Cl)cc2)noc1N1CCN(c2cccc(C(F)(F)F)c2)CC1 | – | 10.2 µM (active)
COc1ccc(Br)cc1CC1C(=O)Nc2ccccc21 (stereo not given) | -2.78% | –
CCC(=O)C1=C(c2cccc([N+](=O)[O-])c2)N(C(=O)CC)n2c(nnc2-c2ccccc2)S1 | 1.46% | –

SMILES | activity change, negative = viability loss | Potency
Cc1c(Cl)cccc1NC(=O)c1oc2ccc(S(=O)(=O)N3CCC4(CC3)OCCO4)cc2c1C | -15.4% | –
Clc1cccc(-c2noc3ncnc(NC4CCCCC4)c23)c1 | 10.9% | –
Cc1cccc(CS(=O)(=O)c2ncc(Cl)c(C(=O)Nc3nc4ccc(F)cc4s3)n2)c1 | – | 14.5 µM (active)
CCOCCCNC(=O)c1ccc(-n2c(-c3ccccc3)cc3c2CCC(C)C3)cc1 (stereo not given) | 3% | –
O=C(Cn1c(-c2cccs2)cc2cc(F)ccc21)NCCCN1CCN(c2ccccc2F)CC1 | -14.6% | –
O=C(Cn1c(-c2cccs2)cc2ccccc21)NCCCN1CCN(c2ccc(F)cc2)CC1 | -19.8% | –
COc1ccc(NC(=O)Cn2c(=O)n(CCC(=O)NCc3ccccc3OC)c(=O)c3ccccc32)cc1Cl | – | 16.2 µM (active)
Cc1cc(NC(=O)C2CCCN(S(=O)(=O)c3cccc4nonc34)C2)ccc1Br (stereo not given) | -5.15% | –
O=C(CCS(=O)(=O)c1nc(-c2cccs2)cc(C(F)(F)F)n1)Nc1ccc(OC(F)(F)F)cc1 | -29.1% | –
CCN(CC)CCNC(=O)c1cc(-c2ccc(Br)s2)nc2ccccc12 | – | 10.2 µM (active)
COc1ccc(-c2cc(C(F)(F)F)nc(S(C)(=O)=O)n2)cc1 | – | 18.2 µM (active)
Cc1ccc(NC(=O)N2CCc3cc(S(=O)(=O)N4CCC(C)CC4)ccc32)cc1F | -17.4% | –
COc1ccccc1Nc1nn2c(=O)c3ccc(C(=O)Nc4ccc(F)cc4)cc3nc2s1 | – | 7.24 µM (active)
COc1cccc(-n2c(SCC(=O)c3ccc(Cl)cc3)nc3c([nH]c4ccccc43)c2=O)c1 | – | 10.2 µM (active)
CCC(Sc1nc2ccccc2c2nc(-c3ccccc3)nn12)C(=O)Nc1cccc(OC)c1 (stereo not given) | 6.68% | –
COCCCNC(=O)c1ccc(-n2c(-c3ccccc3)cc3c2CCC(C)C3)cc1 (stereo not given) | 5.81% | –
CCN(CC)c1ccc(NC(=O)C2COc3ccc(OC)cc3C2)c(C)c1 (stereo not given) | -22.2% | –
CCC(=O)C1=C(c2cccc([N+](=O)[O-])c2)N(C(=O)CC)n2c(nnc2C2CCCCC2)S1 | 6.08% | –
COC(=O)c1ccccc1NC(=O)c1nc(S(=O)(=O)Cc2cccc(C)c2)ncc1Cl | -12.8% | –
Cc1ccccc1S(=O)(=O)Cc1ccc(C(=O)N2CCN(c3cccc(Cl)c3)CC2)o1 | -27.6% | –
